Hit rate of the full screen: of about 360,000 compounds, about 25,000 (6.9%) were called active. Not shown: some 9% with an inconclusive outcome. The sample as a whole holds a higher share of actives than the screen did. Values without a mark were called inactive. The call rests on the fitted dose curve; in most records, active means well fitted inhibition curve with a large enough effect; inconclusive means small, poorly fitted or top-dose-only effect; inactive means flat fitted curve, though single readings scatter.
target: Luciferin 4-monooxygenase (Photinus pyralis) (UniProt P08659); experiment: qHTS profiling assay for firefly luciferase inhibitor/activator using purifed enzyme and Km concentrations of substrates (counterscreen for miR-21 project); conditions: purified FLuc, luminescence inhibition; series mostly up to 57.5 µM; activity change, negative = inhibition: at the top concentration; further: nearly all actives have a fitted effect of over 55% in size;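 on activity change, negative = inhibition: plate controls were vehicle for no effect and reference inhibitor for full effect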
Sequence (P08659 whole entry, looked up): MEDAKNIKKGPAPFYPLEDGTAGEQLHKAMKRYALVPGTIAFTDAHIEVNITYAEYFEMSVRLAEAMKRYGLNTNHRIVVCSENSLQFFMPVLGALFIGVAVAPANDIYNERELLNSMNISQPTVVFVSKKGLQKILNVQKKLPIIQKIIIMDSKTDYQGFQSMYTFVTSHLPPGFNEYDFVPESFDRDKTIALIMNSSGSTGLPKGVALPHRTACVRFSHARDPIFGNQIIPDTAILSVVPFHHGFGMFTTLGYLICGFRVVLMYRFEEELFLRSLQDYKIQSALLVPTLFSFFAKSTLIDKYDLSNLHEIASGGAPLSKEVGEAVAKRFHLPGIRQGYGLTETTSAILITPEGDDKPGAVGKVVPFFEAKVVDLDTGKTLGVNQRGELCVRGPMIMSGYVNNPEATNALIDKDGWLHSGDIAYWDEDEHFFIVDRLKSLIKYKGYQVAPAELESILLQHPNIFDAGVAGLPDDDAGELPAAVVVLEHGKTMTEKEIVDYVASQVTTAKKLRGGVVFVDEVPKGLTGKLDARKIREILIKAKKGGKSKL
Outline: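 Purified P. pyralis luciferase (10nM final) with 10uM D-luciferin and 10uM ATP (Km levels) in 50mM Tris acetate pH 7.5, 10mM Mg acetate, 0.01% Tween-20, 0.05% BSA; qHTS 6-point titration, ~60 µM downward; luminescence read.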
Potency means the concentration at half of the fitted maximal effect.

Compared with `O=C(Nc1cc(Cl)cc(Cl)c1)c1ccc2c(c1)N(Cc1cccc(Cl)c1)C(=O)c1ccccc1S2=O` (stereo unspecified), `O=C(CSc1nc2c(c(=O)[nH]1)CN(Cc1ccc(F)cc1)CC2)Nc1ccccc1Cl` is higher in “activity change, negative = inhibition” value: -1.73% for the first, -0.468% for the second.

Going from `CCN(CC)c1ccc(NS(=O)(=O)c2cc(-c3cc(C)no3)ccc2C)c(C)c1` to `CCc1ccc(NC(=O)c2nn(-c3ccc(C)cc3)c(=O)n(C)c2=O)cc1`, the “activity change, negative = inhibition” value rises from -13.7% to -1.09%.

First: Cc1cccc(C)c1-n1ncc(C(=O)NCCCN2CCCCC2)c1C1CCN(C(=O)OC(C)(C)C)CC1
Second: CC(C)(C)OC(=O)N1CCC(c2c(C(=O)NCc3ccccn3)cnn2-c2ccc(F)cc2)CC1
The “activity change, negative = inhibition” value of the first is lower: -1.11% for the first, 0.137% for the second.

First: CCOC(=O)c1c(C)[nH]c(C)c1S(=O)(=O)N(C)CC(=O)N1CCN(c2ccccc2)CC1
Second: CCOC(=O)c1[nH]c(C)c(CCC(=O)NCc2ccccc2C)c1C
The “activity change, negative = inhibition” value of the first is higher: -1.32% for the first, -6.99% for the second.

First: N#CC(C(=O)c1ccc(S(=O)(=O)N2CCCCCC2)cc1)c1nc2ccccc2[nH]1 (stereo unspecified)
Second: O=C1CCCc2cc(S(=O)(=O)N3CCCC(C(=O)NCc4ccccc4)C3)ccc2N1 (stereo unspecified)
The “activity change, negative = inhibition” value of the first is lower: -13.5% for the first, 5.19% for the second.

First: OC(c1nc2ccc(F)cc2[nH]1)C(O)c1nc2ccc(F)cc2[nH]1 (stereo unspecified)
Second: CCOC(=O)c1c(N)n(-c2cccc(C)c2C)c2nc3ccccc3nc12
The “activity change, negative = inhibition” value of the first is higher: -2.89% for the first, -3.45% for the second.

Going from `CCOC(=O)c1cccc(NC(=O)Cn2cnc3nc4c(cc3c2=O)CCCC4)c1` to `Cc1cc(NC(=O)CN2CCCCC2C)nc2c1c(=O)oc1ccccc12` (stereo unspecified), the “activity change, negative = inhibition” value rises from -14.8% to 1.83%.

First: COc1ccc(CCNC(=O)C(=O)NCC(c2ccco2)S(=O)(=O)c2cccs2)cc1OC (stereo unspecified)
Second: COc1ccccc1OCC(=O)OCc1cc(-c2ccco2)on1
The “activity change, negative = inhibition” value of the first is higher: 6.4% for the first, -4.02% for the second.

First: O=C(NCC#CCSc1nnc(-c2cccc3ccccc23)o1)c1cccs1
Second: O=C(OCC#CCSc1nnc(-c2ccncc2)o1)c1sc2ccccc2c1Cl
The “activity change, negative = inhibition” value of the first is higher: 1.74% for the first, -11.9% for the second.

First: Cc1noc(C)c1COc1ccc2ccc(=O)oc2c1
Second: CCCc1cc(=O)[nH]c(SCc2cc(=O)oc3c(C)c(C)ccc23)n1
The “activity change, negative = inhibition” value of the first is higher: 0.0642% for the first, -14.4% for the second.

Compared with `COc1ccc2cc(-c3nc(Cl)c4c5c(sc4n3)CC(C)CC5)c(=O)oc2c1` (stereo unspecified), `COc1ccc(N2CCN(CCNC(=O)c3nnc(Cc4c(F)cccc4Cl)o3)CC2)cc1` is higher in “activity change, negative = inhibition” value: -5.25% for the first, 4.25% for the second.

First: COc1ccc(CCN2C(=O)N(c3cccc(OC)c3)C(=O)C2CC(=O)Nc2ccccc2)cc1 (stereo unspecified)
Second: CN(C(=O)CSc1nc2ccc(NC(=O)COc3ccccc3)cc2s1)c1ccccc1
The “activity change, negative = inhibition” value of the first is higher: -3.46% for the first, -14.5% for the second.

First: CC(C)C(=O)NCc1cc(-c2ccc(Cl)cc2)no1
Second: Cc1ccc(NC(=O)CN(C)C(=O)c2ccc(Br)o2)cc1
The “activity change, negative = inhibition” value of the first is higher: 3.81% for the first, 0.27% for the second.

Compared with `COCCCNC(=O)COc1cc(C)c(Cl)c(C)c1`, `COc1ccccc1OCC(=O)OCn1c(SC)nnc(C)c1=O` is higher in “activity change, negative = inhibition” value: 0.797% for the first, 2.06% for the second.

Going from `Cn1c(SCC(=O)Nc2ccc(Br)cc2F)nnc1-c1ccco1` to `CS(=O)(=O)n1nc(-c2ccco2)nc1N`, the “activity change, negative = inhibition” value rises from -15.5% to 1.41%.

First: Cc1cccc(N2CCN(C(=O)c3ccc(Nc4nc5ccccc5n5nnnc45)cc3)CC2)c1C
Second: Cc1ccc(Cl)cc1N1CCN(C(=O)c2cccn3c(=O)c4cc(Cl)ccc4nc23)CC1
The “activity change, negative = inhibition” value of the first is lower: -9.44% for the first, -2.45% for the second.

Going from `Cc1ccccc1NC(=O)C1CCN(C(=O)NC2CCCCC2)CC1` to `O=C(CN1CCN(c2ccccn2)CC1)NC1CCCCC1`, the “activity change, negative = inhibition” value falls from 1.56% to -0.747%.

Compared with `COC(=O)c1cc(NC(=O)CCS(=O)(=O)c2cc(Br)cc3c2N(C(=O)C2CC2)CC3)cc(C(=O)OC)c1`, `CC(C)(C)NC(=O)NC(=O)COC(=O)CCC1CCCCC1` is higher in “activity change, negative = inhibition” value: -5.07% for the first, 2.91% for the second.

Going from `Cc1nc2ccccc2n1CC(=O)N/N=C/c1cccs1` to `O=C(CC1CCCCC1)NCc1ccccc1`, the “activity change, negative = inhibition” value falls from 4.13% to -18.6%.

First: CN1CCN(C(=O)CCc2ncc(C(F)(F)F)cc2Cl)CC1
Second: CN(C(=O)COC(=O)Cn1cnc2c1c(=O)n(C)c(=O)n2C)C1(C#N)CCCCC1
The “activity change, negative = inhibition” value of the first is lower: 0.917% for the first, 3.02% for the second.

`COc1ccccc1NC(=O)C(C)OC(=O)CC1CCCC1` (stereo unspecified) was tested, and the “activity change, negative = inhibition” value was 4.56%.

In the case of `CC(C)c1nc2ccc(C(=O)O)cc2[nH]1`, the Potency is reported as 15.1 µM (active).
With `C#CCSc1nnc(-c2sc3ccccc3c2Cl)o1` the Potency was 5.36 µM (active).
`COc1ccc(-c2cc3ccc(OCc4nn[nH]n4)cc3oc2=O)cc1` was tested, and the Potency was 1.69 µM (active).
With `Cc1cc(OCc2cc(C(=O)NCc3cc(C(C)C)no3)no2)cc(C)c1Cl` the Potency was 4.78 µM (active).
`Cn1c(-c2ccco2)nc2cc3ccccc3cc21` was tested, and the Potency was 0.12 µM (active).
In the case of `O=C(Nc1cc2ccccc2oc1=O)C1CCCCC1`, the Potency is reported as 2.39 µM (active).
`CCC(C)NC(=O)c1c(N)n(/N=C/c2cccs2)c2nc3ccccc3nc12` (stereo unspecified) was tested, and the Potency was 3.01 µM (active).
For `N/C(=N\OC(=O)CC1CCCCC1)c1ccccc1`, the Potency was 2.13 µM (active).
In the case of `COc1ccccc1OCC(=O)O/N=C(\N)c1ccccn1`, the Potency is reported as 19 µM (active).
With `N/C(=N\OC(=O)CCC1CCCCC1)c1ccccn1` the Potency was 0.536 µM (active).
